According to PubChem BioAssay AID485344 (National Center for Advancing Translational Sciences (NCATS), 2010):
The campaign covered roughly 340,000 compounds. About 6,900 (2%) were called active. Only a selection was taken, and actives are over-represented in it overall. Values without a mark were called inactive. Rule as the data show it: active = inhibition above about 30%; inactive = below that, where a call was filed.
Also: 0% is about no effect.

These molecules were tested against D(2) dopamine receptor (Homo sapiens) (UniProt P14416) (assay: HTS Assay for Allosteric Antagonists of the Human D2 Dopamine Receptor: Primary Screen for Antagonists). Conditions: HEK293 TREx D2 cells, calcium flux, dopamine EC80; at 10 µM; hits give high values.
Sequence of D(2) dopamine receptor (Homo sapiens) (P14416 whole entry, looked up): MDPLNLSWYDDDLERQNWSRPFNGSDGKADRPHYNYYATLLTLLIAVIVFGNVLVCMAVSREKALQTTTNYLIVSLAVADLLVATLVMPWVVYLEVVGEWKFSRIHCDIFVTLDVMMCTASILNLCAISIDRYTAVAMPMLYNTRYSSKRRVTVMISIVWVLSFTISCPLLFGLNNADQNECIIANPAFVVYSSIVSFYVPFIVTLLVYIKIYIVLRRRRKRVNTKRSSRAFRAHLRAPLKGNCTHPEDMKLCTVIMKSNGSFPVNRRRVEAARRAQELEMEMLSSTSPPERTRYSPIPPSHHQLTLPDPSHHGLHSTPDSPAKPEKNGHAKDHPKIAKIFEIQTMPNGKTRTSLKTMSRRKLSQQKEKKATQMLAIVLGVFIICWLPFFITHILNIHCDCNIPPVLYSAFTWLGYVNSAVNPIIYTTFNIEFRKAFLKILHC
How it was run: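 In this primary screen, negative modulation is detected by tracking calcium flux after an EC80 dopamine challenge in inducible HEK293 T-REx D2 cells preexposed to test compound for 180 s.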
With `CC(=O)Nc1ccc(NC(=O)C(NS(=O)(=O)c2ccc3c(c2)OCCO3)C(C)C)cc1` (centres undefined) the inhibition was -6.92%. With `CC1CC(C)CN(C(=O)COC(=O)c2ccc3ncsc3c2)C1` (centres undefined) the inhibition was -13.9%. `Cc1ccc(S(=O)(=O)N2[C@@H](c3ccccc3F)C(C(=O)O)=CC[C@H]2c2ccc(Cl)cc2)cc1` gave an inhibition of 16%. In the case of `C[C@H](OC(=O)n1ccnc1)[C@@H]1O[C@@]2(C)CCC[C@@H]1O2`, the inhibition is reported as -7.72%. `CCOC(=O)N1CCN(Cc2nc3cc(NC(C)=O)ccc3n2C)CC1` was tested, and the inhibition was 31.3% (active). In the case of `N#CCCCn1c(O)c(N=NC(=O)C(O)c2ccccc2)c2ccccc21` (centres undefined), the inhibition is reported as 38.5% (active). Molecule `CC1CCN(C(=O)COC(=O)c2cc(=O)[nH]c3ccccc23)CC1` has an inhibition of -0.452%. With `Cc1cc(NC(=O)Nc2ccc(Cl)cc2)n(-c2ccccc2)n1` the inhibition was 40.6% (active). In the case of `CCc1nnc(NC(=O)C2CCN(C(=O)c3ccccc3C)CC2)s1`, the inhibition is reported as 14.3%. Work on `CCCCN(C(=O)C1CCC1)c1c(N)n(Cc2ccccc2)c(=O)[nH]c1=O` yielded an inhibition of -6.33%. `Cc1ccc(N2C(=O)C3C4C=CC(CC4)C3C2=O)cc1Br` (centres undefined) was tested, and the inhibition was 54.9% (active). Molecule `COCCn1cnnc1SCC(=O)Nc1cccc(S(=O)(=O)N2CCCCC2)c1` has an inhibition of 3.75%. `COc1ccc(C(=O)NCCc2ccc(S(N)(=O)=O)cc2)cc1OC` was tested, and the inhibition was 14%. Work on `Cc1ccc(C)c(C(=O)COC(=O)Cn2[nH]c(=O)c3ccccc3c2=O)c1` yielded an inhibition of -1.59%. Work on `CC(=O)N(CC1CCCO1)C1(C(=O)NC2CCCC2)CCCCC1` (centres undefined) yielded an inhibition of -1.19%. `CC(C)CN(CC(C)C)C(=O)CN1c2cccc3cccc(c23)S1(=O)=O` showed an inhibition of -10.2%. For `COC(=O)c1ccc(-c2c(-c3ccccc3)ncc3cc(OC)c(OC)cc23)cc1`, the inhibition was -1.67%. `O=C(CN1C(=O)CCC1=O)Nc1ccc(S(=O)(=O)N2CCOCC2)cc1` was tested, and the inhibition was 10.1%. Work on `CC1(C)CC(=O)C=C(c2cccc3c2Oc2ccccc2S3)C1` yielded an inhibition of 2.71%. In the case of `Cc1nc2ccccc2c(=O)n1NC(=O)c1ccc(Cl)c([N+](=O)[O-])c1`, the inhibition is reported as 11.3%. In the case of `CC(OC(=O)c1ccccc1NCCO)C(=O)Nc1ccnn1C(C)C` (centres undefined), the inhibition is reported as -18.3%. With `O=C(Nc1ccccc1)N1CCN(Cc2ccccc2)CC1` the inhibition was 13.1%. With `CC(C)CCN1CCC(C)(NC(=O)c2ccccc2)C1=O` (centres undefined) the inhibition was 3.51%. `COc1cc(OC)cc(-c2c(-c3ccc(F)cc3)c3cc(-c4ccc5cc[nH]c5c4)ccc3n2C)c1` gave an inhibition of 3.65%. Molecule `Cc1ccc(S(=O)(=O)N2[C@@H](c3cccc(Cl)c3)C(C(=O)O)=CC[C@H]2c2ccc(Cl)c(Cl)c2)cc1` has an inhibition of -1.92%. `CC(C)C(=O)Nc1cccc(NC(=S)NC(=O)C(c2ccccc2)c2ccccc2)c1` was tested, and the inhibition was -3.17%. `CCN(C(=O)CSc1nc(N)cc(=O)[nH]1)C1CCS(=O)(=O)C1` (centres undefined) showed an inhibition of 10.5%. `COc1ccc(C2=NN(C(=O)CSc3nc(=O)n4ccc(C)cc4n3)C(c3ccc(C)cc3)C2)cc1` (centres undefined) showed an inhibition of -6.53%. Molecule `CC(C(=O)N(C)CC(=O)Nc1ccccc1C(F)(F)F)N1C(=O)c2ccccc2C1=O` (centres undefined) has an inhibition of 12.3%. `O=C(O[C@H]1[C@H](Cc2ccccc2)NS(=O)(=O)[C@H]2C[C@@H]3C=C[C@]12O3)c1ccc([N+](=O)[O-])cc1` showed an inhibition of 19.3%. With `CC1(C)NC(=O)N(CC(=O)N2CCN(S(=O)(=O)c3ccccc3F)CC2)C1=O` the inhibition was -6.83%. Work on `Cc1nnc(SCC(=O)NNC(=O)c2ccc(Cl)cc2)n1CC1CCCO1` (centres undefined) yielded an inhibition of -10.1%. `Cc1cccc(C(=O)NCC(=O)OCC(=O)N(C)CC(=O)Nc2ccccc2Cl)c1` gave an inhibition of -38.4%. In the case of `Cc1ccc(N2C(=O)C3C4C=CC(CC4)C3C2=O)cc1Cl` (centres undefined), the inhibition is reported as -11.1%. `CCC1CCC2(CC1)NC(=O)N(CC(=O)Nc1ccc(OC)cc1)C2=O` (centres undefined) gave an inhibition of 21.9%. For `Cc1ccc(-c2nn(-c3ccccc3)cc2C(=O)NCCCN2CCCC2=O)cc1`, the inhibition was -11.6%. With `Fc1ccc(CNCc2ccc(Br)cc2)cc1` the inhibition was 48.7% (active). In the case of `C[C@@H]1NC(=O)[C@@]2(C)[C@@H](c3ccccc3)[C@H]3COc4ccccc4[C@@H]3N2C1=O`, the inhibition is reported as -7.78%. Work on `Cc1ccc(OCC(=O)N2CCN(S(=O)(=O)c3ccc(Cl)s3)CC2)cc1C` yielded an inhibition of -12%. In the case of `CCOc1ccc(S(=O)(=O)N2CCCCC2)cc1NC(=O)CN1CCCC1c1cccs1` (centres undefined), the inhibition is reported as 19.6%. `O=C1C2CCCN2C(=O)N1CCCCN1CCN(c2cccc(C(F)(F)F)c2)CC1` (centres undefined) was tested, and the inhibition was 106% (active). Work on `Cc1ccc(-c2nn(-c3ccccc3)cc2C(=O)NC2CCC(O)CC2)cc1` (centres undefined) yielded an inhibition of 11.3%. `Cc1cc(C)n(-c2nnc(C)n2NC(=O)c2cccc(Cl)c2)n1` was tested, and the inhibition was 46.8% (active). For `CCN1CCN(C(c2cccnc2)c2cc(Cl)c3cccnc3c2O)CC1` (centres undefined), the inhibition was 2.31%. `Cc1oc(-c2ccccc2F)nc1CS(=O)CC(=O)NCCN1CCCCC1C` (centres undefined) was tested, and the inhibition was -10.8%. `COc1ccc(CNC(=O)C(C)NCc2ccccc2Cl)cc1` (centres undefined) was tested, and the inhibition was 2.26%. `O=S(=O)(Nc1cc(Cl)ccc1N1CCOCC1)c1ccccc1Cl` showed an inhibition of -22.2%. Work on `CCOc1ccc(CC(=O)NC2CCN(Cc3ccccc3)CC2)cc1` yielded an inhibition of 7.65%. Work on `CCOc1ccc(NC(=O)COC(=O)C2CCC(=O)N2)c([N+](=O)[O-])c1` (centres undefined) yielded an inhibition of -10.6%. `COc1cc(CN2CCN(Cc3ccc(C)cc3)CC2)c([N+](=O)[O-])cc1OC` was tested, and the inhibition was 88.1% (active). `CC(C(=O)N1CCc2ccccc21)N(C)CC(=O)Nc1ccc(F)cc1` (centres undefined) showed an inhibition of 17.3%. `O=C(c1ccco1)N1CCN(Cc2cccc(C(F)(F)F)c2)CC1` was tested, and the inhibition was 77.1% (active). For `COc1ccc(OC)c(NC(=S)N2CCc3ccccc3C2)c1`, the inhibition was 16.6%. For `CNS(=O)(=O)c1cccc(C(=O)OCCCC(=O)c2ccccc2)c1`, the inhibition was -4.56%. Work on `CCc1ccc(N2CC(C(=O)N3CCCCCC3)CC2=O)cc1` (centres undefined) yielded an inhibition of -11.6%. Molecule `CC1CCCCC12NC(=O)N(CC(=O)OCC(=O)NCc1ccc(F)cc1)C2=O` (centres undefined) has an inhibition of -29.1%. With `c1nc(COc2nsnc2N2CCOCC2)cs1` the inhibition was 36.2% (active). For `COC(=O)c1ccc(CN(c2ccccc2OC)S(=O)(=O)c2cccs2)o1`, the inhibition was 36% (active). With `Cc1ccc(CN2CCN(Cc3cn(C)nc3-c3ccccc3)CC2CCO)o1` (centres undefined) the inhibition was 9.07%.
